{
  "source": "PubChem BioAssay AID588334",
  "about": "(Broad Institute, 2011)",
  "note": "Among all 300,000 compounds or so, about 2,300 (0.77%) were called active. The sample holds actives, similar compounds and a random draw of the others, so the mix is not that of the screen. Values without a mark were called inactive.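 The calls were made as follows: active = mean activation of at least 80% with every replicate also reaching 80%; inconclusive = mean reaches 80% but some replicate falls short; inactive = the rest.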",
  "data": [
    {"experiment": "MITF-driven TRPM1 luciferase induction in melanoma cells – cell-based, SK-MEL-5, single point, primary screen (AID 588334);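 also: 0% = neutral control wells and 100% = parthenolide positive control wells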", "conditions": "SK-MEL-5 TRPM1-promoter luciferase, 24 h; at 12.5 µM; active compounds read high; % of positive control, neutral wells = 0", "values": [
      {"compound": "COc1ccc(/C=N/Nc2nc3ccccc3o2)cc1OC", "activation": "56.1%"},
      {"compound": "CC(C)=CCc1ccc(O)c(=O)cc1C(C)C", "activation": "-70.3%"},
      {"compound": "Cc1ccc(OCc2cc(C(=O)N(C)CCn3ccnc3C)no2)cc1C", "activation": "11%"},
      {"compound": "CC(=O)OCC1(O)CC23CCC4c5ccoc5CCC4(C)C2CCC1C3", "note": "(centres undefined)", "activation": "-8.62%"},
      {"compound": "O=c1c(Cl)c(NC2CC2)cnn1-c1ccccc1", "activation": "6.24%"},
      {"compound": "O=C(Nc1ccc(Cl)cc1)/C(=C1\\CCCN1)[N+](=O)[O-]", "activation": "88.7% (active)"},
      {"compound": "CCc1ccc(NC(=O)Cn2nnc(C(=O)NCc3ccc4c(c3)OCO4)c2N)cc1", "activation": "-0.586%"},
      {"compound": "Cc1cccnc1CC(C)NC(=O)c1cc(COc2cncc(Cl)c2)on1", "note": "(centres undefined)", "activation": "51.4%"},
      {"compound": "O=C(Nc1ccc(N2CCCC2=O)cc1)c1cncc(Br)c1", "activation": "114% (active)"},
      {"compound": "Cc1cccc(N2O[C@H]3C=CC2CCCC3)n1", "activation": "63.6%"},
      {"compound": "O=C1c2ccccc2C(=O)N1CCCCCCN1C(=O)c2ccccc2C1=O", "activation": "-10.4%"},
      {"compound": "C[C@@H]1NS(=O)(=O)c2cc(Cl)ccc2O[C@@H]1c1ccccc1", "activation": "2.48%"},
      {"compound": "COC[C@@H]1NS(=O)(=O)c2ccc(Br)cc2O[C@H]1c1ccccc1", "activation": "7.36%"},
      {"compound": "CSc1ncnc2c1ncn2CC(=O)C1CCC2C3CCC4=CC(=O)CCC4(C)C3CCC12C", "note": "(centres undefined)", "activation": "-44.7%"},
      {"compound": "COc1cccc(/C=N/Nc2ccc(Cl)nn2)c1", "activation": "93.6% (active)"},
      {"compound": "S=C(c1ccc(-c2ccccc2)o1)N1CCCCC1", "activation": "99.8% (active)"},
      {"compound": "O=C(O)c1ccc(S(=O)(=O)c2ccccc2)s1", "activation": "-11%"},
      {"compound": "O=C(/C=C/Nc1ccccc1)c1cnc(-c2ccccc2)s1", "activation": "37.6%"},
      {"compound": "O=C(CC1Sc2ccccc2NC1=O)NNc1ccc(Cl)c(Cl)c1", "note": "(centres undefined)", "activation": "9.23%"},
      {"compound": "C=CCn1c(SCc2c(C)noc2C)nc2sc3c(c2c1=O)CCC(C)C3", "note": "(centres undefined)", "activation": "-11.8%"},
      {"compound": "Cn1c(N)cc(=O)n(C)c1=S", "activation": "-8.41%"},
      {"compound": "Nc1ccc(-c2nnc(-c3ccccc3)o2)cc1", "activation": "27.8%"},
      {"compound": "COc1ccc(C(=O)NC2=NCCS2)c(OC)c1", "activation": "33.9%"},
      {"compound": "COc1ccc(C(=S)Nc2ccccc2)cc1", "activation": "33.5%"}
    ]}
  ]
}
